Assay outcomes (PubChem)
Cruzain noTriton: blocks cruzain activity in detergent-free assay; P25779; purified cruzain, Z-FR-AMC fluorescence, no detergent; Potency, µM, for the others: max response, negative = inhibition, most hits filed as inhibitors; actives 2.3% (n = 200,000); AID 1476;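 also: plate controls were enzyme without inhibitor for no effect and buffer without enzyme for full effect; nearly all actives have a fitted effect of over 40% in size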
Target sequence (P25779 123-467 limits assumed): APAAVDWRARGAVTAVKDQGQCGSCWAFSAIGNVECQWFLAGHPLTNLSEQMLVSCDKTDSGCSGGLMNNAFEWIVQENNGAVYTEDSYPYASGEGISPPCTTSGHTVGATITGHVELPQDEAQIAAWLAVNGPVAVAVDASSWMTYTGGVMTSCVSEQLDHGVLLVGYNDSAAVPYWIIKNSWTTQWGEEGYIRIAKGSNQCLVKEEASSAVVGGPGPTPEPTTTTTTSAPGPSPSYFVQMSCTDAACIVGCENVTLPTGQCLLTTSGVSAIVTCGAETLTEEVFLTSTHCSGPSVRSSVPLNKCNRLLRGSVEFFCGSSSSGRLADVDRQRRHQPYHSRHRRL
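Purified cruzain at 1.5 nM, pre-incubated 15 min with compound at room temperature in 100 mM sodium acetate pH 5.5, 5 mM DTT, 0.00005% Triton X-100. Reaction started with 2 uM Z-FR-AMC; AMC fluorescence increase over 60 s gives rate.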
Cruzain Triton: cruzain (T. cruzi) inhibition with detergent | P25779 | purified cruzain, Z-FR-AMC fluorescence, 0.01% Triton | Potency, µM, for the others: max response, negative = inhibition, hits mostly inhibitors | actives 0.43% (n = 200,000) | AID 1478;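 also: plate controls were neutral wells for no effect and buffer without enzyme for full effect; nearly all actives have a fitted effect of over 40% in size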
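Detergent-containing arm of a paired screen for aggregation-based inhibition: 0.01% Triton X-100 present. Cruzain at 1.5 nM cleaved 2 uM Z-FR-AMC at pH 5.5 with 5 mM DTT; AMC fluorescence gain over 60 s measured activity.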
The depositor's hits bear a star; ? = inconclusive. This is a sample that favours compounds with a hit; in the whole collection about 2.4% have one here. Calls follow the shape of the dose curve; as a rule, active = well fitted curve in the direction sought with a large enough effect; inconclusive = small, poorly fitted or top-dose-only effect, or another doubt; inactive = no such curve, though single readings can be large; an effect the other way counts as inactive or inconclusive. Potency is read from the fitted curve at half-maximal effect.

SMILES	Cruzain noTriton	Cruzain Triton
CCOc1cccc(C2c3[nH]c4ccccc4c3CCN2C(=O)CSc2ccccc2)c1 (configuration not stated)	?	3%
CCc1ccc(N2CCn3c2nc2c3c(=O)n(Cc3cccc(C)c3)c(=O)n2C)cc1	1%	-1%
CCOc1ccc(NC(=O)c2ccc(CN3C(=O)C(C)=C(c4ccc(C)cc4)S3(=O)=O)cc2)cc1	-1%	-1%
COc1ccccc1Cn1c(CNS(=O)(=O)c2ccc3c(c2)CCCC3)nc2cccnc21	-16%	-4%
COC(=O)c1cc2sc(Cl)cc2n1CC(=O)Nc1cccc(SC)c1	25µM*	-16%
NC(=S)N/N=C/c1ccc(-c2cccc([N+](=O)[O-])c2)o1	3.2µM*	2.8µM*
Cc1ccsc1/C=C(\C(=O)c1ccc(OC(C)C)cc1)c1nc2ccccc2o1	32µM*	-5%
CCOc1ccccc1NC(=O)Cn1c(=O)n(Cc2ccc(C(=O)NCCCOC)cc2)c(=O)c2ccccc21	-4%	-3%
COc1ccc(C2C(=O)N(C3CCC(C)CC3)CC(=O)N2C2CCCC2)cc1OC (configuration not stated)	7%	0%
O=C(Nc1ncc(Cc2ccccc2Cl)s1)c1ccc(-c2cccc([N+](=O)[O-])c2)o1	6.3µM*	-1%
Cc1cccc(C)c1NC(=O)c1nc(S(C)(=O)=O)ncc1N(Cc1ccc(C(C)(C)C)cc1)Cc1ccco1	-21%	-2%
O=C(CSc1nnc(-c2ccc(F)cc2)c2ccccc12)Nc1c(F)cccc1F	16µM*	-7%
CCc1nnc(NS(=O)(=O)c2ccc(NC(=S)NC(=O)/C=C/c3ccc(C(C)C)cc3)cc2)s1	?	14µM*
Cc1ccc(CNc2nc(N)c([N+](=O)[O-])c(NCc3ccccc3)n2)cc1	?	-2%
Cc1ccc2[nH]c(=O)c3cc(C(=O)NCCCN4CCC(C)CC4)sc3c2c1	2%	-16%
O=C1CC(c2nnc(Cc3ccccc3Cl)o2)CN1c1ccccc1 (configuration not stated)	-4%	-2%
CC(C)(C)C(=O)NC(c1ccc(Cl)cc1)[C@]1(C)C[C@H]1C1CCCCC1 (some centres not stated)	-1%	0%
C=Cc1ccc(COc2ccc3oc(-c4ccccc4)c(C(=O)OCC)c3c2)cc1	32µM*	-6%
O=C(Cn1nc(-c2ccc(Cl)cc2)ccc1=O)NCc1ccccc1Cl	5%	0%
O=C(CSc1ncnc2ccccc12)c1ccc2c(c1)OCCO2	-5%	-6%
C=CCC(C)(O)/C=C/c1ccccc1 (configuration not stated)	-7%	4%
O=C(Nc1ccccc1)/C(=C\c1ccncc1)NC(=O)c1ccccc1	-2%	-1%
N#Cc1ccccc1NC(=O)Cn1cnc2onc(-c3cccc(F)c3)c2c1=O	5%	4%
CCCCOc1ccc(CNC(=O)Cc2ccc(NC(=O)N3CCCCc4ccccc43)cc2)cc1	11%	-6%
COC(=O)c1c(NC(=O)CSc2nc3ccccc3c(=O)n2-c2ccccc2)sc(C)c1C	13µM*	-3%
SMILES	Cruzain noTriton	Cruzain Triton
CCOC(=O)C1=C(CS(=O)(=O)c2ccc(F)cc2)NC(=O)NC1c1ccc(OCC)c(OC)c1 (configuration not stated)	-2%	4%
CCc1ccc(NC(=O)Cn2c(=O)nc(-c3ccccc3F)c3cc(Cl)ccc32)cc1	2%	-2%
Nc1cccc2c(N)cccc12	2%	-5%
COc1ccc2c(c1)O[C@H](c1ccc3c(c1)OCO3)[C@@H](OC(=O)NCCOc1ccccc1)C2=O	-7%	-3%
CCCOc1ccc(/C=N/Nc2cccc([N+](=O)[O-])c2)c(O)c1	?	-5%
O=C(Nc1cccc(Cl)c1)C1CCN(S(=O)(=O)Cc2ccccc2)CC1	-3%	-5%
CCN(CC)C(=O)c1sc2c(c1C)c(=O)n(-c1ccc(Cl)c(Cl)c1)c(=O)n2Cc1ccccc1C#N	-4%	1%
CC(NC(=O)COC(=O)c1cc(NS(=O)(=O)c2ccc(Cl)c([N+](=O)[O-])c2)ccc1O)C1CC2CCC1C2 (configuration not stated)	6.3µM*	-10%
CC(C)C[C@@H](CC(=O)N[C@@H](CCC(=O)O)CC(=O)O)NC(=O)[C@@H]1CNCC[C@H]1NC(=O)C[C@H](CCCN)NC(=O)C[C@H](Cc1ccccc1)NC(=O)[C@@H]1CCCC[C@H]1N	-12%	-2%
COC(=O)C(C)NC(=O)C(C)NC(=O)OCc1ccccc1 (configuration not stated)	-3%	0%
CC(=O)N1CCc2c(sc3c2c(=O)n(-c2cccc(Cl)c2)c(=O)n3Cc2ccc(F)cc2Cl)C1	?	-2%
CCc1ccc(OCCSc2nc(-c3cccc(C)c3)nc3cc(=O)[nH]n23)cc1	-8%	2%
O=C(COC(=O)CNC(=O)c1ccccc1F)NCCC1=CCCCC1	10µM*	14µM*
COc1ccc2c(c1)c(=O)c(S(=O)(=O)c1ccc(Cl)cc1)cn2Cc1cc(C)ccc1C	10µM*	-4%
Cc1cccc(C2=NN(c3ccccc3)[C@@H](C(=O)N3CCOC3=O)[C@@H]2c2ccc([N+](=O)[O-])cc2)c1	?	3%
O=C(Nc1ccc(NC(=O)c2cccs2)cc1)c1ccc(Cl)cc1	-5%	0%
COc1ccc(C2=NS(=O)(=O)N(C)C(C(=O)Nc3ccc(OC(F)(F)F)cc3)=C2)cc1	10µM*	-4%
CCc1ccc(/C=C2\SC(=S)N(CCCC(=O)Nc3ccccn3)C2=O)cc1	-25%	0%
Cc1ccccc1Nc1nnc(SCC(=O)NC(=O)Nc2ccc3c(c2)OCCO3)s1	?	-4%
O=C(NCc1ccccc1)c1ccc2nc(-c3ccco3)c(-c3ccco3)nc2c1	7.9µM*	?
COc1ccc(NC(=O)Cn2ccn(-c3ccccc3)c(=O)c2=O)cc1	4%	-1%
NC1=C2NC=N[C@@H]2N(C/C=C\c2ccccc2)C=N1	-3%	2%
FC(F)(F)c1ccccc1-c1ccc2ncnc(N3CCOCC3)c2c1	12%	-6%
COc1ccc(CC(=O)Nc2cccc(-c3csc(C)n3)c2)cc1	-16%	-7%
Cc1ccc(OCCSCc2nnc(NC(=O)Nc3cccc(Cl)c3)s2)cc1	16µM*	-1%
SMILES	Cruzain noTriton	Cruzain Triton
CNC(=S)N/N=C/c1cc(C)n(-c2ccc(Cl)c(Cl)c2)c1C	32µM*	-9%
CCOc1ccc(-n2c(SCC(=O)Nc3cccc(Cl)c3)nc3c(oc4ccccc43)c2=O)cc1	6%	0%
CN(C)S(=O)(=O)c1cccc(NC(=O)COC(=O)c2cc(-c3cccc(Br)c3)nc3ccccc23)c1	10µM*	-1%
Cc1cccc(-n2c(/C=C/c3c(C)[nH]c4ccccc34)nc3ccccc3c2=O)c1	-3%	0%
O=C(Nc1cccc(Cl)c1)Nc1nnc(CSCCOc2ccc(Cl)cc2)s1	?	-4%
CCCCCSc1nnc2c(n1)[nH]c1c(C)cccc12	?	-1%
CC(C)NC(=O)COC(=O)CNC(=O)c1cc(Cl)cc([N+](=O)[O-])c1	7.9µM*	7.9µM*
O=C(COC(=O)CNC(=O)c1ccccc1Cl)Nc1ncc(C(F)(F)F)cc1Cl	1.3µM*	1.6µM*
COc1cccc(Nc2nc(-c3ccc(O)cc3)cs2)c1	-7%	-9%
O=C(Nc1ccc(NC(=O)C23CC4CC(CC(C4)C2)C3)cc1)c1cc(F)c(F)cc1Cl	25µM*	6%
Cc1cccc2c1N(C(=O)CN1C(=O)c3ccccc3C1=O)C(C)(C)c1ssc(=S)c1-2	13µM*	-1%
CC(NC(=O)OCc1ccccc1)C(=O)Oc1cc2oc(=O)cc(-c3ccccc3)c2cc1Cl (configuration not stated)	?	22µM*
CCOc1cc(/C=C2\C(=O)N(c3nc(-c4ccc(Br)cc4)cs3)N=C2c2ccccc2)ccc1O	3.2µM*	?
